From PubChem BioAssay
Pf growth 96h: Primary qHTS for delayed death inhibitors of the malarial parasite plastid, 96 hour incubation. P. falciparum luciferase reporter growth, 96 h. Potency, µM (top dose mostly 28.7 µM), inactives show top-dose activity change, negative = inhibition, actives largely listed as inhibitors. actives 6.9% (n = 320,000); note: potency is the fitted concentration of half-maximal effect; % is set by controls: 0 for no effect and ±100 for the full control effect
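Readout is luminescence from an integrated firefly luciferase in P. falciparum. Red cells, 2% hematocrit and 0.05% parasitemia final, were cultured with compound through two parasite generations (96 hours) at 37 C, 5% CO2.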
HCMV antiviral: qHTS Assay for inhibitors of the human cytomegalovirus (HCMV); actives 4.5% (n = 410,000); AID 1259415, 2018; activity change, negative = inhibition, % at 57.5 µM; HFF cells, HCMV-luciferase reporter, 72 h; stronger effect = lower value; in the data active = activity change below about -60%; inconclusive = no clear call, values can overlap the other calls; inactive = above about -39%; note: % is set by controls: 0 for no effect and ±100 for the full control effect
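Luciferase read-out from HCMV-luciferase-infected HFFs (MOI 1 PFU/cell) 72 h post infection at 37C; compounds added after 16 h cell attachment; activity normalized between buffer-only basal and Salinomycin (10uM) inhibitor controls.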
HCV inhibitor: qHTS Assay for Inhibitors of Hepatitis C Virus (HCV). Huh7.5.1 HCVcc-Cre infection, luciferase reporter, 44 h. actives 3.4% (n = 340,000). Potency, µM (series often up to 41.8 µM), for inactives: at the top dose activity change, negative = inhibition, actives largely listed as inhibitors; note: potency is the fitted concentration of half-maximal effect; % is set by controls: 0 for no effect and ±100 for the full control effect
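Antiviral activity was scored by luciferase reporter output from cells infected with HCVcc-Cre (~0.5 moi) in presence of compound, 44 h infection period, cells seeded 1,000/well 4 h prior.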
CHX counter: Cycloheximide Counterscreen for Small Molecule Inhibitors of Shiga Toxin. max response, %. actives 12% (n = 300,000). cell reporter, cycloheximide protein synthesis inhibition counterscreen; in the data active = max response mostly above about 13%, no sharp cut-off; inactive = mostly below about 14%; note: read at 38.3 µM for the half of the compounds with a filed dose; 0% is about no effect
Pf growth 48h: Primary qHTS for delayed death inhibitors of the malarial parasite plastid, 48 hour incubation; Potency, µM (series often up to 28.7 µM), for the others: top-dose activity change, negative = inhibition, most hits filed as inhibitors; AID 504832, 2011; P. falciparum luciferase growth in erythrocytes, 48 h; actives 5.9% (n = 310,000); note: potency is the fitted concentration of half-maximal effect; % is set by controls: 0 for no effect and ±100 for the full control effect
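Cell-based growth assay: transgenic P. falciparum expressing firefly luciferase, cultured in red cells within RPMI 1640 containing 0.5% w/v Albumax, 24 mM bicarbonate and gentamycin. A drop in luciferase activity indicates inhibition.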
Shiga inhibitor: A qHTS for Small Molecule Inhibitors of Shiga Toxin; actives 9.2% (n = 290,000); Vero cells, Shiga toxin protein synthesis inhibition reporter; AID 2315, 2010; inhibition, % at 38.7 µM; in the data active = inhibition mostly above about 28%, no sharp cut-off; inactive = mostly below about 43%; note: 0% is about no effect
The depositor's hits bear a star; i = inactive; ? = inconclusive; nt = not tested or not shown; ! = a repeat was not active; [ ] = remark or other dose. An excerpt weighted towards active compounds, which were near 21% of everything screened. Unless noted, calls come from the whole dose curve; as a rule, active = well fitted inhibition curve with a large enough effect; inconclusive = small, poorly fitted or top-dose-only effect, or another doubt; inactive = no such curve, though single readings can be large or run the other way.

SMILES	Pf growth 96h	HCMV antiviral	HCV inhibitor	CHX counter	Pf growth 48h	Shiga inhibitor
O=C(NC1CCCCCCC1)NC1CCCCC1	162%	119	3%	26*	120%	23
O=C(NNC(=O)C1CC1c1ccccc1)c1ccccc1[N+](=O)[O-] (stereo not drawn)	12µM*	1	1%	1	47%	-8
CC(C)CC(c1nnnn1CC1CCCO1)N1CCN(c2nc3ccccc3s2)CC1 (stereo not drawn)	130%	-7	15%	-2	?	-19
COc1ccc(F)cc1C(=O)C1CCCN(C(=O)CSc2ccccn2)C1 (stereo not drawn)	-27%	?	13%	0	?	-4
Cc1nnc(NC(=O)CSc2nc3ccccc3[nH]2)s1	43%[1.15 µM]	40	6%	16*	31%	9
O=C(/C=C/c1ccc(F)cc1)Nc1ccc2[nH]c(=O)[nH]c2c1	83%	-18	9%	1	30%	9
CCn1ncc(Br)c1C(=O)Nc1cc(C)cc(C)c1	7%	-8	-11%	-1	21%	4
COC(=O)C1=C(O)/C(=C\c2ccc(OCC(=O)Nc3ccc(OC)cc3)cc2)N=C1C	?	25	8%	-1	?	-7
COc1ccc(NC(=O)CNC(=O)c2ccc([N+](=O)[O-])cc2)cc1	?	?	21%	3	0%	46
COc1cc(NC(=O)c2n[nH]c(=O)c3ccccc23)cc(OC)c1	33%	-36	5%	-3	20%	3
CC[C@H]1Nc2ccc(OC)cc2[C@@H](NS(C)(=O)=O)[C@@H]1C	nt	1	nt	nt	nt	nt
COc1ccc(/C(O)=C2\C(=O)C(=O)N(c3cc(C)on3)C2c2ccc(OC)c(OC)c2)cc1OC (stereo not drawn)	?	-34	11%	-6	4%	-18
O=C(O)c1ccc(N2CCN(Cc3ccc4c(c3)OCO4)CC2)c([N+](=O)[O-])c1	10%	-11	4%	-3	-9%	-11
C/C(=N\NC(=O)CN(c1ccccc1)S(C)(=O)=O)c1ccccc1O	?	-22	?	-3	12µM*	-7
Cc1nnc2n(-c3ccccc3)c(=O)c3c4c(sc3n12)COC(C)(C)C4	11%	-14	-11%	-3	7%	-6
COc1ccc2nc(N3C(=O)CC(Cc4ccc(C)cc4)C3=O)sc2c1 (stereo not drawn)	64%	31	0%	-7	-2%	-12
O=C(CCc1ccccc1)NCCC1=CCCCC1	?	60	4%	40*	54%	99*
O=C(CCCOc1ccc(Cl)cc1Cl)N/N=C/c1ccccc1O	?	-104*	?	6	?	9
O=C(NCc1cccnc1)C1CCCN(Cc2cnn(-c3ccccc3)c2-n2cccc2)C1 (stereo not drawn)	12µM*	-10	-12%	-1	nt	-10
COc1ccc2nc(Nc3ccccc3OC)sc2c1	i	34	-14%	32*	430%	90*
CCc1nnc(NC(=O)c2ccc(S(=O)(=O)N3CCCCCC3)cc2)s1	nt	-13	-4%	-3	2%	-12
O=C(CN1CCCCC1)NCC1(c2ccccc2)CCCC1	-19%	?	8%	8	15%	15
O=c1c2ccccc2nnn1COc1ccc(Cl)cc1Br	112%	-28	-10%	29*	77%	60
Cc1cc(NC(=O)c2cc(-c3ccc(Br)cc3)on2)nn1Cc1ccc(Cl)cc1	nt	-8	nt	nt	nt	nt
CN(C)CCNC(=O)C(=O)NCC(c1cccnc1)N1CCN(c2ccccc2)CC1 (stereo not drawn)	nt	5	nt	nt	nt	nt
O=C(C1CCN(c2nc3ccc(Br)cc3s2)CC1)N1CCC2(CC1)OCCO2	4.7µM*	-33	3.2µM*	30*	41%	59*
O=c1c(-c2ccccc2)nc2ccccc2n1C(CCc1ccccc1)c1nc2ccccc2[nH]1 (stereo not drawn)	nt	-67*	nt	nt	nt	nt
CCOC(=O)C1=C(COC(=O)COc2ccc(OCC)cc2)NC(=O)NC1C (stereo not drawn)	36%	-13	5%[8.37 µM]	nt	13%	nt
Cc1cc(C)cc(NS(=O)(=O)c2ccc3[nH]cc(C(=O)NCc4ccco4)c(=O)c3c2)c1	122%	-73*!	-22%	-1	?	-8
